# Screens deposited in PubChem by National Center for Advancing Translational Sciences (NCATS).
# Only some compounds are listed: those with a hit (about 3.2% of all), similar ones and a draw of the others.
# KDM4E inh = JMJD2E (human) inhibition | JMJD2E catalytic domain, FDH-coupled NADH fluorescence (FDH is formaldehyde dehydrogenase) | Potency, µM (top dose mostly 57.1 µM), inactives show at the top dose activity change, negative = inhibition, hits mostly inhibitors | actives 1.6% (n = 230,000) | AID 2147; active = well fitted inhibition curve with a large enough effect, not every such curve was filed as active; inconclusive = small, poorly fitted or top-dose-only effect, or another doubt; inactive = no such curve, though single readings can be large or run the other way;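 note: potency is the fitted concentration of half-maximal effect; 0% = wells with enzyme and -100% = buffer wells without enzyme; nearly all actives have a fitted effect of over 50% in size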
# Target sequence (B2RXH2 1-337 limits assumed): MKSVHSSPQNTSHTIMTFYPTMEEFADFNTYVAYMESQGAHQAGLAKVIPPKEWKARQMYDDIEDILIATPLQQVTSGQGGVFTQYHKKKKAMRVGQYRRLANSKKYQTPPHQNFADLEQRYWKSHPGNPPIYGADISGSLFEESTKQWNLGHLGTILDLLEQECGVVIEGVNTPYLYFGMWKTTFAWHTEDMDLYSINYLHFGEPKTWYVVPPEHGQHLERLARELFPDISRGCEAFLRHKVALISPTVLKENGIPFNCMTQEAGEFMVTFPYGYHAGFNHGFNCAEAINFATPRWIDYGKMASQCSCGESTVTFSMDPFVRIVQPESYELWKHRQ
# LMNA splice mod = LMNA splicing modulation | HeLa LMNA splicing GFP/RFP minigene ratio, 48 h | Potency, µM (doses to about 46.1 µM), without a hit: top-dose ratio change, negative = inhibition, hits mostly inhibitors | actives 0.01% (n = 200,000); active = well fitted inhibition curve with a large enough effect in the signal ratio, with a control signal flat, not every such curve was filed as active; inconclusive = small, poorly fitted or top-dose-only effect, or effect the other way, or a change in a side signal; the % refers to the signal ratio; note: potency is the fitted concentration of half-maximal effect; % is set by controls: 0 for no effect and ±100 for the full control effect
#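 S3 HeLa stable clones carrying a lamin A-EGFP splicing minigene plus DsRed2 were seeded at 600 cells/well in Opti-MEM with 2% FBS, pin-dosed and incubated 48 h at 37°C. Acumen cytometry (488 nm) gave the GFP/RFP total-intensity ratio.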
# Tau fibril ThT = inhibitors of human tau fibril formation, thioflavin T binding. recombinant tau K18 P301L, heparin-induced fibrillization, ThT fluorescence. actives 2.1% (n = 270,000). P10636. Potency, µM (titrated, usually from 57.4 µM), without a hit: at the top dose activity, negative = inhibition, most hits filed as inhibitors; note: potency is the fitted concentration of half-maximal effect; % is set by controls: 0 for no effect and ±100 for the full control effect; nearly all actives have a fitted effect of over 55% in size
# Target sequence (P10636 561-689 P618L limits assumed): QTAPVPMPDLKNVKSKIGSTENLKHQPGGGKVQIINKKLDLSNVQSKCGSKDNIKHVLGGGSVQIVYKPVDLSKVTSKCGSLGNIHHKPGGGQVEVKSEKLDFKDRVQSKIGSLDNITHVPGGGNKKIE
#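 Recombinant human tau K18 fragment […] carrying P301L, 15 uM unlabeled plus 0.24 uM Alexa 594-labeled, was fibrillized with 20 uM heparin in 100 mM sodium acetate pH 7 for 6 hr at 37 C; 30 uM ThT fluorescence read after 1 hr.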
# Tau fibril FP = inhibitors of human tau fibril formation. actives 0.39% (n = 280,000). K18 P301L tau heparin fibrillization, Alexa594 FP, 6 h. Potency, µM (top dose mostly 57.7 µM), inactives show at the top dose activity, negative = inhibition, usual class: inhibitors; note: potency is the fitted concentration of half-maximal effect; % is set by controls: 0 for no effect and ±100 for the full control effect; nearly all actives have a fitted effect of over 55% in size
#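 Quantitative HTS format: compounds meet 15 uM recombinant K18 P301L tau and Alexa 594-tau tracer in 100 mM sodium acetate pH 7; 20 uM heparin triggers fibrillization at 37 C over 6 hr; FP gives the signal.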
# CBFb RUNX1 block = CBF-beta/RUNX1 interaction disruption; Q01196+Q13951; AlphaScreen CBFb-His/RUNX1-biotin binding, biochemical; Potency, µM (titrated, usually from 59.8 µM), inactives show top-dose activity, negative = inhibition, most hits filed as inhibitors; 230,000 tested, under 10 active; note: % of control where 0% means no effect
#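 Compounds were screened at multiple concentrations against a preformed CBF-beta(His)/RUNX1(biotin) complex (30 nM of each) for 15 min at room temperature, followed by 90 min with nickel and streptavidin beads and AlphaScreen reading.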
# Tau fluor cs = counter-screen for tau fibril formation inhibitors; tau K18 P301L Alexa594 fluorescence, heparin fibrillization; Potency, µM (top dose mostly 57.7 µM), for the others: at the top dose activity change, negative = decrease; actives 0.93% (n = 280,000); AID 1463; note: potency is the fitted concentration of half-maximal effect; % is set by controls: 0 for no effect and ±100 for the full control effect; nearly all actives have a fitted effect of over 55% in size
#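 Human tau K18 P301L (15 uM unlabeled, 0.24 uM Alexa 594-labeled) in 100 mM sodium acetate pH 7 with 20 uM heparin, 6 hr at 37 C. ThT 30 uM added, 1 hr ambient; Alexa 594 FP and total fluorescence read at 555/632 nm.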
# * marks the source's active call; other numbers are inactive results; ? = inconclusive; nt = no result shown; [ ] = remark or other dose. Unless noted, calls come from the whole dose curve; as a rule, active = well fitted curve in the direction sought with a large enough effect; inconclusive = small, poorly fitted or top-dose-only effect, or another doubt; inactive = no such curve, though single readings can be large; an effect the other way counts as inactive or inconclusive.
SMILES,KDM4E inh,LMNA splice mod,Tau fibril ThT,Tau fibril FP,CBFb RUNX1 block,Tau fluor cs
COc1ccc(-c2nc(SCC(=O)NC3CCCC3)c(-c3ccc(F)cc3)[nH]2)cc1OC,nt,nt,?,?,nt,13µM*[quencher]
COc1ccc(N/C=C\C(=O)c2ccc(Br)cc2)cc1OC,8%,-6%,3.2µM*,0%,-3%,-10%
CCOc1ccc(C2C(C#N)=C(C)NC3=C2C(=O)c2ccccc23)cc1 (centres undefined),?,?,?,?,?,20µM*[quencher]
Cc1cccc(-n2ncc3c(Nc4ccc(Oc5ccc(Cl)cc5)cc4)ncnc32)c1,nt,-4%[46 µM],8%,13µM*,nt,4µM*[quencher]
O=C(/C=C\Nc1ccc2c(c1)OCO2)c1cccs1,-2%,?,2µM*,-6%,-6%,?
COc1ccc(NC(=O)Cn2c(=O)n(Cc3nc(-c4ccccc4)no3)c(=O)c3ccccc32)cc1Cl,nt,nt,?,?,nt,-6%
CCN(CC)c1nc(N)c2c(N)n(-c3ccccc3C)c(=S)c(C#N)c2c1C#N,2%,10%,4%,-5%,2%,-7%
CN(C)c1ccc(N=Cc2nc(-c3ccccc3)oc2OC(=O)c2cccc(Br)c2)cc1,-4%,6%,10µM*,?,-12%,-27%
COc1cccc(-c2nc(SCC(=O)Nc3ccc4c(c3)OCCO4)c(-c3ccc(C)cc3)[nH]2)c1,nt,nt,?,?,nt,5µM*[quencher]
O=C1c2cccc(O)c2C(=O)c2c(O)cccc21,-7%,?,?,-6%,-28%,?
Cc1ccccc1OCCNc1cc(N2CCN(CCO)CC2)ccc1[N+](=O)[O-],-13%,?,13µM*,-2%,-20%,?
O=C(N/N=C/c1c[nH]c2ccccc12)C1COc2ccccc2O1 (centres undefined),-16%,?,?,8%,-3%,?
CNC(=S)/N=C/NOCc1c(Cl)cccc1Cl,-1%,?,3%,0%,1%,-4%
CC12CCC=CC1C(c1ccc(Br)cc1F)N(Cc1ccccc1)C2=O (centres undefined),nt,nt,nt,nt,25%,nt
O=C(CCCCCNC(=O)c1ccccc1)N=Nc1c(O)[nH]c2c(Br)cc(Br)cc12,4%,nt,6.3µM*,-1%,-2%,?
COc1cc(/C=N\Nc2nc3ccccc3[nH]2)cc(OC)c1OC,10%,-14%,?,-3%,-4%,5%
O=C(Nc1cccc(-c2csc(Nc3ccc(Cl)cc3)n2)c1)c1cccc(C(F)(F)F)c1,-10%,nt,13µM*,-3%,18%,7.9µM*[quencher]
Cn1c(-c2ccccc2)c(C=O)c2ccccc21,-33%,?,-8%,1%,10%,-9%
CSCC[C@H](N)C(=O)N[C@@H](CCCN=C(N)N)C(=O)N[C@@H](CC(C)C)C(=O)N[C@@H](Cc1ccccc1)C(=O)N[C@H](C(=O)O)C(C)C,nt,nt,nt,nt,11%,nt
Cc1ccc(/C=C/C(=O)c2c(C)cc(C)[nH]c2=O)cc1,12%,?,-11%,5%,-1%,-2%
O=C(Cc1cccs1)NC1CC(=O)N(c2ccccc2)C1 (centres undefined),nt,?,-2%,2%,nt,2%
CCOc1ccc(-n2ccnc2SCC(=O)Nc2nc3ccc(C)cc3s2)cc1,nt,7%[46 µM],2%,-7%,nt,-2%
COc1ccc(-c2nc(SCC(=O)Nc3ccc4c(c3)OCCO4)c(-c3ccc(F)cc3)[nH]2)cc1,nt,nt,-1%,?,nt,8.9µM*[quencher]
CC(=O)C1=C(c2ccccc2)NC(=S)NC1c1ccc(O)c(O)c1 (centres undefined),22µM*,-6%[46 µM],-18%,1%,-11%,-18%
COc1ccc(/C=N/Nc2nc3ccccc3s2)cc1O,-30%,?,13µM*,9%,-16%,13µM*[quencher]
SMILES,KDM4E inh,LMNA splice mod,Tau fibril ThT,Tau fibril FP,CBFb RUNX1 block,Tau fluor cs
CCOC(=O)/C(=C/c1ccc(N2CCC(c3ccccc3)=N2)cc1)C(C)=O,8%,3%,?,-13%,20%,16µM*[quencher]
CCc1ccccc1N(C)C(=O)c1cnc(N2CCOCC2)c2ccccc12,nt,?,0%,1%,nt,3%
Cc1cc(C)c(NC(=O)NC2CCCCC2)c(C)c1,6%,1%,-3%,-4%,1%,-1%
Cc1cc(NC(=O)c2cc(-c3ccco3)on2)n(-c2ccccc2)n1,?,-12%,-13%,-2%,11%,-2%
COc1ccc(CCC(=O)Nc2ccc(C)c(S(=O)(=O)N(C)C)c2)cc1OC,2%,?,3%,3%,-9%,3%
COC(=O)c1ccc(C(NC(=O)OCc2ccccc2)/C(=C/[C@@H](C)C(=O)NCCc2c[nH]c3ccccc23)c2cccnc2)cc1 (some centres undefined),2%,nt,?,?,-11%,?
Cc1cc(C)[n+]2[nH]c(N)c(N=Nc3ccccc3)c2n1,-9%,nt,16µM*,4%,-10%,-21%
CNCc1ccccc1Sc1ccc(O)c(O)c1,14µM*,?,4µM*,8.9µM*,nt,?
C=CCCCCCCCCCBr,nt,nt,nt,nt,1%,nt
CCCCCC(=O)Nc1nc(C)c(-c2csc(Nc3cc(Cl)ccc3C)n2)s1,-2%,8%,?,7%,?,?
O=C(OCC1OC(OC(=O)c2cc(O)c(O)c(OC(=O)c3cc(O)c(O)c(O)c3)c2)[C@@H](OC(=O)c2cc(O)c(O)c(OC(=O)c3cc(O)c(O)c(O)c3)c2)C(OC(=O)c2cc(O)c(O)c(OC(=O)c3cc(O)c(O)c(O)c3)c2)C1OC(=O)c1cc(O)c(O)c(OC(=O)c2cc(O)c(O)c(O)c2)c1)c1cc(O)c(O)c(OC(=O)c2cc(O)c(O)c(O)c2)c1 (some centres undefined),0.28µM*,?,1.3µM*,?,nt,0.5µM*[quencher]
CCN(CC)S(=O)(=O)c1ccc(N/N=C(\C)c2ccc(OC)cc2O)nc1,32µM*,nt,?,?,-15%,?
COC(=O)[C@H](Cc1ccccc1)NC(=O)O[C@@H]1C(=O)c2ccc(OC)cc2O[C@H]1c1ccc2c(c1)OCO2,-2%,nt,1%,-4%,-2%,-7%
CCNc1nc(NCC)nc(N/N=C/c2ccc([N+](=O)[O-])o2)n1,1%,4%,?,7%,-9%,-8%
COC(=O)/C(=C\C(=O)c1ccc([N+](=O)[O-])cc1)Nc1ccc(OC)cc1,-12%,?,3.2µM*,?,-8%,?
CC1CN(C(=O)N2CCC(C(=O)NC3CCCCCC3)CC2)c2cc(Cl)ccc2O1 (centres undefined),nt,?,20µM*,?,nt,?
CCN(Cc1ccccc1)S(=O)(=O)c1ccc(C(=O)Nc2nnc(C3CC3)o2)cc1,14µM*,?,-5%,1%,?,-5%
Cc1cccc(N2CCN(c3ncnc4c3nc3n4CCCCC3)CC2)c1C,nt,?,?,4%,nt,-11%
COc1cc(/C=N/Nc2nncn2N)ccc1OCc1c(C)no[n+]1[O-],0.5µM*,nt,?,?,6%,-19%
O=C(/C=C/c1ccc(F)cc1)c1ccc(N2CCOCC2)cc1,-12%,nt,?,-12%,16%,-20%
